# Measurements published in PubChem BioAssay (EPA / NIEHS).
# Several values for one entry are separate records, joined by “and”; a condition that tells them apart may be missing. Equal values may be shown once. Results filed as inconclusive are left out. More than one record can exist for a structure, and the calls need not agree. Activity calls are given as the source filed them. The calls were made as follows: active = hit-call score of the fitted dose curve at least 0.9, where 1 is the maximum; inconclusive = response in the unintended direction; inactive = score below 0.9.
# Molecular target: Retinoic acid receptor RXR-alpha (Homo sapiens) (UniProt P19793)
# Experiment: OT_NURR1_NURR1RXRa_0480: Odyssey Thera (OT) 8-hour HEK293T Protein Complementation Assay for Nurr1/retinoid X receptor (RXR) (AID 2283385)
# Protocol: OT_NURR1_NURR1RXRa_0480 is a cell-based assay that uses HEK293T, a human kidney cell line, with measurements taken at 8 hours after chemical dosing in a 384-well plate.OT_NURR1_NURR1RXRa_0480 is one of one assay component(s) measured or calculated from the OT_NURR1_NURR1RXRa_0480 assay. It is designed to make measurements of protein fragment complementation, a form of binding reporter, as detected with fluorescence intensity signals by Protein-fragment Complementation technology.Data from the assay component OT_NURR1_NURR1RXRa_0480 was analyzed into 1 assay endpoint. This assay endpoint, OT_NURR1_NURR1RXRa_0480, was analyzed in the positive analysis fitting direction relative to DMSO as the negative control and baseline of activity. Using a type of binding reporter, measures of receptor for gain-of-signal activity can be used to understand the binding at the pathway-level as they relate to the gene RXRA. Furthermore, this assay endpoint can be referred to as a primary readout, because the performed assay has only produced 1 assay endpoint. To generalize the intended target to other relatable targets, this assay endpoint is annotated to the nuclear receptor intended target family, where the subfamily is non-steroidal.
# Protein-fragment complementation assay, or PCA, is a method for the identification and quantification of protein-protein interactions. In the PCA, the proteins of interest ("bait" and "prey") are each covalently linked to fragments of a third protein (e.g. DHFR, which acts as a "reporter"). Interaction between the bait and the prey proteins brings the fragments of the reporter protein in close proximity to allow them to form a functional reporter protein whose activity can be measured.
# Retinoic acid receptor RXR-alpha (Homo sapiens), sequence (P19793 whole entry, looked up): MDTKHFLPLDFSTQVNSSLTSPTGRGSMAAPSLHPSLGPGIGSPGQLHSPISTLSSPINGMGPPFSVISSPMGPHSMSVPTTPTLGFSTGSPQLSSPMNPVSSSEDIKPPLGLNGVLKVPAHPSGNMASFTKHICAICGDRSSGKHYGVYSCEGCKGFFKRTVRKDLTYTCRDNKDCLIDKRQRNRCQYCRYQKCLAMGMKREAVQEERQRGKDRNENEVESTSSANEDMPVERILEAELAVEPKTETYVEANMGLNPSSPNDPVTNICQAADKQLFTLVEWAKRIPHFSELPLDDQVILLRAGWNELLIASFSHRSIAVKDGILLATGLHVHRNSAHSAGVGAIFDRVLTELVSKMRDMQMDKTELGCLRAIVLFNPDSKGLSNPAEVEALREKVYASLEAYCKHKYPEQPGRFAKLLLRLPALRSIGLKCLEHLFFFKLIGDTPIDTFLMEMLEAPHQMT
SMILES,AC50,outcome
Cc1nn(C)c(Oc2ccccc2)c1C=NOCc1ccc(C(=O)OC(C)(C)C)cc1,11.3 µM (active),inactive
S=C([S-])NCCNC(=S)[S-].[Mn+2],,inactive
CCCCOC(=O)[C@@H](C)Oc1ccc(Oc2ccc(C(F)(F)F)cn2)cc1,,inactive
CCOC(=O)COc1cc(-n2ncc(C(F)(F)F)c(C)c2=O)c(F)cc1Cl,,inactive
CC(C)(c1ccc(O)cc1)c1ccc(O)cc1,,inactive
CCC(C)OC(=O)N1CCCCC1CCO (stereo unspecified),,inactive
S=C(S)NCCNC(=S)S.[Mn+2].[S-]C([S-])=NCCN=C([S-])[S-].[Zn+2],,inactive
CN(C)C(=O)Nc1ccc(Cl)c(Cl)c1,,inactive
CCCN(CCC)C(=O)SCC,,inactive
C#CCOC(=O)[C@@H](C)Oc1ccc(Oc2ncc(Cl)cc2F)cc1,,inactive
CCCCCCC(C)OC(=O)COc1nc(F)c(Cl)c(N)c1Cl (stereo unspecified),79.2 µM (active),inactive
CCOC(=O)c1ccc(O)cc1,,inactive
CCCN(CCC)c1c([N+](=O)[O-])cc(C(F)(F)F)c(N)c1[N+](=O)[O-],32.7 µM (active) and 55.6 µM (active),
CC(C)(C)[C@@H](O)[C@@H](Cc1ccc(Cl)cc1)n1cncn1,,inactive
CCCCC(CC)CN1C(=O)C2C3C=CC(C3)C2C1=O (stereo unspecified),,inactive
CCCCOC(=O)C(C)Oc1ccc(Oc2ccc(C(F)(F)F)cn2)cc1 (stereo unspecified),65.1 µM (active),inactive
CCOC(=O)NCCOc1ccc(Oc2ccccc2)cc1,2.34 µM (active),inactive
CCCOC(=O)NCCCN(C)C,,inactive

SMILES,AC50,outcome
COCCO,,inactive
CC(=O)S[C@@H]1CC2=CC(=O)CC[C@]2(C)[C@H]2CC[C@@]3(C)[C@@H](CC[C@@]34CCC(=O)O4)[C@H]12,,inactive
CCN(CC)C(=O)c1cccc(C)c1,,inactive
C=CCOC(Cn1ccnc1)c1ccc(Cl)cc1Cl (stereo unspecified),58.3 µM (active) and 85.7 µM (active),
CC1(C)C(C=C(Cl)Cl)C1C(=O)OCc1cccc(Oc2ccccc2)c1 (stereo unspecified),,inactive
N#CSCSc1nc2ccccc2s1,,inactive
CCCCCOC(=O)COc1cc(N2C(=O)C3=C(CCCC3)C2=O)c(F)cc1Cl,,inactive
CCOC(=O)C(C)Oc1ccc(Oc2nc3ccc(Cl)cc3o2)cc1 (stereo unspecified),78.9 µM (active),inactive
O=C(c1ccccc1)C1CCCCC1,,inactive
C[C@]12C[C@H](O)[C@H]3[C@@H](CCC4=CC(=O)CC[C@@]43C)[C@@H]1CC[C@@H]2C(=O)CO,,inactive
CC(=O)[C@H]1CC[C@H]2[C@@H]3CCC4=CC(=O)CC[C@]4(C)[C@H]3CC[C@]12C,,inactive
C#C[C@]1(O)CC[C@H]2[C@@H]3CCC4=CC(=O)CC[C@@H]4[C@H]3CC[C@@]21CC,,inactive
CSC(=O)c1cccc2nnsc12,,inactive
O=C(O)c1ccccc1,,inactive
COC(=O)c1ccccc1C(=O)O,,inactive
CCCCC(CC)COC(=O)c1ccccc1C(=O)O (stereo unspecified),,inactive
O=C(Nc1ccc([N+](=O)[O-])cc1Cl)c1cc(Cl)ccc1O,1.19 µM (active),inactive
